Experimental data taken from PubChem BioAssay.
Values without a mark were called inactive. For some assays here: Entries with a potency or affinity are not part of this list. Calls of active or inactive are those of the source. Unless noted, how the calls were made is not given here.

Assays:
[1] = antimalarial activity against Dd2 strain (AID 2302;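 active means growth inhibition above 50% at the single 2 µM test dose, taken to imply half-maximal potency below 2 µM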;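 further: 0% = DMSO untreated growth and 100% = chloroquine plus artemisinin killed control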); settings: P. falciparum Dd2 in RBCs, LDH growth readout, 72 h; at 2 µM; stronger effect = higher value
[2] = human hepatoma cell viability loss – ATP luminescence, cytotoxicity control for P. falciparum antimalarial project, primary screen (AID 2303;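 active means inhibition above 50%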;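 further: 0% = DMSO wells and 100% = digitonin-killed cells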); settings: HepG2 viability, 24-48 h, at 10 µM, stronger effect = higher value
[3] = target: L-lactate dehydrogenase (Plasmodium falciparum (isolate CDC / Honduras)) (UniProt Q27743); assay: PfLDH activity inhibition – cell lysate, 3D7 strain, counter-screen for P. falciparum growth inhibition project (AID 2304);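 further: 0% = vehicle and 100% = reference inhibitor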; settings: P. falciparum 3D7 crude extract, LDH APAD/NBT absorbance; at 2 µM; stronger effect = higher value
Chain of L-lactate dehydrogenase (Plasmodium falciparum (isolate CDC / Honduras)) (Q27743 whole entry, looked up): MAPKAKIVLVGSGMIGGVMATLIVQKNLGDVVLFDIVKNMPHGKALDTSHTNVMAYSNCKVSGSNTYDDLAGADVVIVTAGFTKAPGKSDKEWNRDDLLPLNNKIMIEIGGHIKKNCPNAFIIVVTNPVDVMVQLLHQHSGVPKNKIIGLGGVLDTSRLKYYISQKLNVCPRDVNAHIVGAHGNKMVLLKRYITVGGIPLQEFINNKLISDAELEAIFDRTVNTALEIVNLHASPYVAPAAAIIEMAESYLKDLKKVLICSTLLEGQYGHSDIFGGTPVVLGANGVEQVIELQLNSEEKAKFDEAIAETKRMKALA

[4] = inhibition of 3D7 malaria parasite growth – strain 3D7 (AID 2306);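 further: 0% = DMSO wells and 100% = chloroquine plus artemisinin control wells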; settings: P. falciparum 3D7 erythrocytic growth, LDH absorbance, 72 h; at 2 µM; stronger effect = higher value
[5] = target: Calcium-dependent protein kinase 1 (Plasmodium falciparum (isolate 3D7)) (UniProt P62344); assay: PfCDPK1 kinase inhibitors, biochemical, TCAMS library (AID 1159585; cut-off not given, nearly all actives have IC50 up to about 0.98 µM;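 further: inhibitors leave more ATP so luminescence rises with inhibition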); settings: recombinant PfCDPK1, Kinase-Glo ATP depletion luminescence
Chain of Calcium-dependent protein kinase 1 (Plasmodium falciparum (isolate 3D7)) (P62344 whole entry, looked up): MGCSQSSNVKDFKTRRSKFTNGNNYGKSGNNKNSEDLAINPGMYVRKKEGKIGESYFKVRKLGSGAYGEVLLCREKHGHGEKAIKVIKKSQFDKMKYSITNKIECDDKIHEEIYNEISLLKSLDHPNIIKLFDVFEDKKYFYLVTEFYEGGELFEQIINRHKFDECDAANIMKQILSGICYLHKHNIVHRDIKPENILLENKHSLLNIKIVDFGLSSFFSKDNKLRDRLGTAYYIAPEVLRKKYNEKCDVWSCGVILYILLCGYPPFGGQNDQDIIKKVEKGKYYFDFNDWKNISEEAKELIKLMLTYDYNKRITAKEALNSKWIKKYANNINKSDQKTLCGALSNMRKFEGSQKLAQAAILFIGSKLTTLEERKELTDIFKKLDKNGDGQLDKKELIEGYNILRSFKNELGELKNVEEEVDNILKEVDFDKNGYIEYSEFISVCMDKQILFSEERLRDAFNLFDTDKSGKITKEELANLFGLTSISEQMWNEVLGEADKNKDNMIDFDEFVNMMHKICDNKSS

[6] = target: Plasmodium falciparum protein kinase 6 (PK6, PF3D7_1337100) (UniProt Q8IDW1); assay: PfPK6 kinase inhibitors, biochemical, TCAMS library (AID 1159586); settings: recombinant PfPK6, Kinase-Glo ATP depletion luminescence
Chain of Plasmodium falciparum protein kinase 6 (PK6, PF3D7_1337100) (Q8IDW1 1-305): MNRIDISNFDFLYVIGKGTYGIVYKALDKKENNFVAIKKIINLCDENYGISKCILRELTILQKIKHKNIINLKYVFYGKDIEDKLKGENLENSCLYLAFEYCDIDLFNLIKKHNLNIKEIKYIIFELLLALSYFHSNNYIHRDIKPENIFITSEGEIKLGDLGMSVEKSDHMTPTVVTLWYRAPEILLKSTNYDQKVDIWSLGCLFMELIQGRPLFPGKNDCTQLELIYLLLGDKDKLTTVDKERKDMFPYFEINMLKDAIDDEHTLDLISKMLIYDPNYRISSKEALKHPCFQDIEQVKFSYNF

[7] = target: Protein kinase 7 (PK7), Plasmodium falciparum 3D7 (PF3D7_0213400) (UniProt Q7YTF7); assay: inhibition of Plasmodium PK7 catalytic activity – biochemical, TCAMS antimalarial set, Kinase-Glo luminescence (AID 1159587); settings: recombinant PfPK7, Kinase-Glo ATP depletion luminescence
Chain of Protein kinase 7 (PK7), Plasmodium falciparum 3D7 (PF3D7_0213400) (Q7YTF7 1-343): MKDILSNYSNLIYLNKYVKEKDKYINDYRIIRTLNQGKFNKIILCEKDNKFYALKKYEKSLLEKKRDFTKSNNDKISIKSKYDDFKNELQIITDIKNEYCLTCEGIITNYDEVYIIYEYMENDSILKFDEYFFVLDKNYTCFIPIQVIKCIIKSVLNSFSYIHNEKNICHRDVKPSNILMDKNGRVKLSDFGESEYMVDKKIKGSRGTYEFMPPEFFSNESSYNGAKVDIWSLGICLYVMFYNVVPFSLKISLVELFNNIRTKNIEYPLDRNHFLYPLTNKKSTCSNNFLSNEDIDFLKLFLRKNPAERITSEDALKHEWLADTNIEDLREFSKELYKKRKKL

[8] = target: Calcium-dependent protein kinase 4 (Plasmodium falciparum (isolate 3D7)) (UniProt Q8IBS5); assay: PfCDPK4 kinase inhibitors, biochemical, TCAMS library (AID 1159588; cut-off not given, nearly all actives have IC50 up to about 0.91 µM); settings: recombinant PfCDPK4, Kinase-Glo ATP depletion luminescence
Chain of Calcium-dependent protein kinase 4 (Plasmodium falciparum (isolate 3D7)) (Q8IBS5 whole entry, looked up): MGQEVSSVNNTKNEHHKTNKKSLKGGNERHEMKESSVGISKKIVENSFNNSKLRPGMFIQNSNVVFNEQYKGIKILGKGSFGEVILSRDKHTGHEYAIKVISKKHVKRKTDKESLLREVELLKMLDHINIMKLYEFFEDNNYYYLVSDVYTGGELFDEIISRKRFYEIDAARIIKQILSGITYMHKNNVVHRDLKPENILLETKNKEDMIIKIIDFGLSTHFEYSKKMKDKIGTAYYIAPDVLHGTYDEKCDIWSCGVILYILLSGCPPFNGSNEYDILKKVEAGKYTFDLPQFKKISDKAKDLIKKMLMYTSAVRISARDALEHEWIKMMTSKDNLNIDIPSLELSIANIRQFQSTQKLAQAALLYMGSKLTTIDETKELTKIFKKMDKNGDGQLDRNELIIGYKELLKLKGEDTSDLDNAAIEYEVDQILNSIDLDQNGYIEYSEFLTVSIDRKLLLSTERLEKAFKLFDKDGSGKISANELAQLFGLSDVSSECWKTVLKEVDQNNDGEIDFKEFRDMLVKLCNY

Structure (SMILES)	growth inhibition [1]	inhibition [2]	inhibition [3] [%]	growth inhibition [4]	outcome [5]	outcome [6]	outcome [7]	outcome [8]
NC(=O)COc1c(C2CCN(CCN3CCC(CNC(=O)c4ccc(-c5ccc(C(F)(F)F)cc5)cc4)CC3)CC2)ccc2c1CCCC2	68% (active)	32%	-1	87% (active)	inactive	inactive	inactive	inactive
Cc1cccc2[nH]c(-c3cccc(-c4cccc(NC(=O)c5csnn5)c4)c3)nc12	49%	10%	1	98% (active)	inactive	inactive	inactive	inactive
CCc1ccc(C(=O)Nc2cccc(CN3CCCN(Cc4ccc(O)cc4)CC3)c2)cc1	74% (active)	11%	-1	101% (active)	inactive	inactive	inactive	inactive
O=C(CCn1cncn1)N1CCCC(c2[nH]c3ccccc3c2-c2ccncc2)C1 (stereo not given)	79% (active)	1%	-1	97% (active)	inactive	inactive	inactive	inactive
CC(=O)Nc1ccc(CN2CCC(NC(=O)c3ccc(-c4cccc(Cl)c4)s3)CC2)cc1	59% (active)	34%	3	97% (active)	inactive	inactive	inactive	inactive
Cc1ccc(NC(=O)N2CCCN(CCCCCNC(=O)/C=C/c3ccc(Cl)c(Cl)c3)CC2)cc1C	4%	62% (active)	1	101% (active)	inactive	inactive	inactive	inactive
COc1ccc(NC(=O)Nc2cccc(-c3cccc(-c4nc5ccc(F)cc5[nH]4)c3)c2)cc1	39%	59% (active)	5	99% (active)	inactive	inactive	inactive	inactive
CC1(C)N=C(N)N=C(N)N1OCCCc1ccccc1	94% (active)	64% (active)	1	96% (active)	inactive	inactive	inactive	inactive
CCOc1cc(C(=O)NCC2CCN(CC3CCCCC3)CC2)ccc1-c1nc2ccc(Cl)cc2[nH]1	59% (active)	14%	-6	98% (active)	inactive	inactive	inactive	inactive
Cc1ccc2c(c1C)NC(=O)C21NN=C(c2ccccc2)S1 (stereo not given)	65% (active)	31%	0	97% (active)	inactive	inactive	inactive	inactive
COc1ccc(C(=O)CCC(=O)N(Cc2ccc(-c3ccc(CNCc4cccnc4)cn3)cc2)C2CCN(Cc3ccccc3)CC2)cc1F	26%	30%	3	94% (active)	inactive	inactive	inactive	inactive
CC1(CCCCN2CCC(Cc3ccccc3)CC2)C(=O)Nc2ccccc21 (stereo not given)	28%	66% (active)	-8	100% (active)	inactive	inactive	inactive	inactive
N=c1n(Cc2ccccc2)c2ccccc2n1CC(O)c1ccc(Cl)cc1 (stereo not given)	75% (active)	26%	-1	96% (active)	inactive	inactive	inactive	inactive
COc1cc2c(C3CCN(CC4CCC(NC(=O)/C=C/c5ccc(Cl)c(Cl)c5)CC4)CC3)c[nH]c2cn1 (stereo not given)	100% (active)	44%	-5	101% (active)	inactive	inactive	inactive	inactive
CC(C)CN1CCC(COc2ccc3ncn(-c4cc(O[C@H](C)c5ccccc5C(F)(F)F)c(C(N)=O)s4)c3c2)CC1	86% (active)	46%	7	97% (active)	inactive	inactive	inactive	inactive
c1ccc(C(c2ccccc2)N2CCC(NCc3ccc(OCCCN4CCCCC4)cc3)CC2)cc1	101% (active)	74% (active)	4	100% (active)	inactive	inactive	inactive	inactive
COc1ccc(Oc2ccccc2CNCC2CCN(CC3CCCCC3)CC2)cc1	28%	34%	-8	85% (active)	inactive	inactive	inactive	inactive
CCN1CCN(c2cc(C)c3cc(NC(=O)c4cncc(Br)c4)ccc3n2)CC1	63% (active)	3%	3	97% (active)	inactive	inactive	inactive	inactive
COCCNC(=O)c1ccc(OC2CCN(Cc3ccc(F)c(F)c3)CC2)c(Cl)c1	73% (active)	8%	-2	88% (active)	inactive	inactive	inactive	inactive
CCN1CCN(c2cc(C)c3cc(NC(=O)c4cccc(Cl)c4)ccc3n2)CC1	58% (active)	4%	-4	100% (active)	inactive	inactive	inactive	inactive

Structure (SMILES)	growth inhibition [1]	inhibition [2]	inhibition [3] [%]	growth inhibition [4]	outcome [5]	outcome [6]	outcome [7]	outcome [8]
Oc1ccc(CCNc2nc(NCc3ccc4cc(Cl)ccc4c3)nc(N3CCNCC3)n2)cc1	38%	14%	-3	92% (active)	inactive	inactive	inactive	inactive
O=S(=O)(NC1CCCCN(Cc2ccccc2O)C1)c1ccc(C(F)(F)F)cc1 (stereo not given)	39%	1%	7	84% (active)	inactive	inactive	inactive	inactive
OC1CCN(c2cc(-c3ccccn3)nc(-c3ccccn3)n2)CC1	97% (active)	43%	-2	83% (active)	inactive	inactive	inactive	inactive
CCN(CC)CC#Cc1ccc2[nH]c(C)c(Cl)c(=O)c2c1	95% (active)	11%	-6	96% (active)	inactive	inactive	inactive	inactive
c1ccc2c(C3CCN(CCCCOc4ccc5c(c4)CCN(C4CCC4)CC5)CC3)c[nH]c2c1	100% (active)	80% (active)	-3	102% (active)	inactive	inactive	inactive	inactive
Cc1nc(-c2ccc(-c3ccc(C(=O)Nc4ccc(I)c(OCCN5CCCC5)c4)cc3)c(C)c2)no1	35%	96% (active)	-1	95% (active)	inactive	inactive	inactive	inactive
CCC(CC)(Cc1ccccc1)NC(=O)[C@H](CC(C)C)Nc1ccc(C#N)c2ccccc12	73% (active)	57% (active)	-1	90% (active)	inactive	inactive	inactive	inactive
CC[C@H](C)CNCc1ccc(OCc2cccc(COc3ccc(CNC[C@@H](C)CC)cc3I)c2)c(I)c1	60% (active)	99% (active)	7	99% (active)	inactive	inactive	inactive	inactive
COc1ccc(Oc2ccc(Nc3ccnc4ccc(C(F)(F)F)cc34)cc2)cc1OC	17%	-2%	2	90% (active)	inactive	inactive	inactive	inactive
CC(C)(C)CCN1CCC(CNC(=O)c2cc(-c3cccc(Cl)c3)cs2)C1 (stereo not given)	13%	50% (active)	3	99% (active)	inactive	inactive	inactive	inactive
COc1cc(OC)c(OC)cc1CN1CCC2(CC1)CN(Cc1ccc(Cl)c(Cl)c1)C(=O)O2	94% (active)	8%	3	90% (active)	inactive	inactive	inactive	inactive
Cc1cccc(OC(C)C(=O)Nc2cc(C(F)(F)F)ccc2N2CCOCC2)c1 (stereo not given)	98% (active)	2%	-3	100% (active)	inactive	inactive	inactive	inactive
C[C@H](Cc1ccc(Oc2ccc(C[C@@H](C)NC[C@H](O)c3cccc(Cl)c3)cc2)cc1)NC[C@H](O)c1cccc(Cl)c1	96% (active)	99% (active)	-3	100% (active)	inactive	inactive	inactive	inactive
O=C1CCCN1CCCNCc1cccc(-c2ccc(-c3nc4ccccc4[nH]3)s2)c1	0%	-6%	-3	97% (active)	inactive	inactive	inactive	inactive
CN(C)CCOC(=O)C1(O)CCC2CC1C2(C)C (stereo not given)	-5%	10%	-9	95% (active)	inactive	inactive	inactive	inactive
COc1ccc2ncc(F)c(CCN3[C@@H]4CC[C@H]3CC(NCc3ccc5c(c3)OCCO5)C4)c2n1 (stereo not given in full)	35%	27%	-5	102% (active)	inactive	inactive	inactive	inactive
C#C[C@H]1O[C@@H](n2cnc3c(Nc4cc(Br)cc(C(F)(F)F)c4)ncnc32)[C@H](O)[C@@H]1O	56% (active)	21%	4	94% (active)	inactive	inactive	inactive	inactive
COc1ccc2nc(C)cc(NC3Cc4ccccc4C3)c2c1	13%	20%	5	98% (active)	inactive	inactive	inactive	inactive
Cc1cc(OC(C)C(=O)N2CCc3ccccc32)ccc1Cl (stereo not given)	54% (active)	20%	6	89% (active)	inactive	inactive	inactive	inactive
Cc1ccnc2nc(C(=O)Nc3cc(Cl)ccc3N3CCOCC3)nn12	63% (active)	-4%	-1	84% (active)	inactive	inactive	inactive	inactive
